Data as given in PubChem BioAssay (EPA / NIEHS).
Values joined by “and” are separate entries in the source; they are usually repeats but may differ in a detail not shown here. Identical values can stand only once. Active and inactive are the calls of the source. The calls were made as follows: active = hit-call score of the fitted dose curve at least 0.9, where 1 is the maximum; inactive = score below 0.9.

What follows are compounds tested on Secreted IgG (sIgG), gene 3500 (assay: BSK_BT_sIgG: BioMAP Diversity Plus: BT Assay for Secreted IgG (sIgG) Biomarker Activity (AID 2284226)). Details: primary human B cells with PBMC.
Method: BSK_BT is a cell-based, multiplexed-readout assay that uses B cell and peripheral blood mononuclear cells, a human vascular primary cell co-culture, with measurements taken at 24 hours after chemical dosing in a microplate: 96-well plate.BSK_BT_sIgG is an assay component measured in the BSK_BT assay. It measures secreted IgG related to regulation of gene expression using ELISA technology.Data from the assay component BSK_BT_sIgG was analyzed at the endpoint, BSK_BT_sIgG, in the positive analysis fitting direction relative to DMSO as the negative control and baseline of activity. Using a type of cytokine quantitation reporter, gain or loss-of-signal activity can be used to understand protein changes. To generalize the intended target to other relatable targets, this assay endpoint is annotated to the 'immunoglobulin' intended target family, where the subfamily is 'IgG'.
The levels of cell surface (or secreted, indicated by the prefix "s") biomarker endpoints were measured by ELISA. Overt cytotoxicity to cells in confluent adherent cultures (all systems other than the BT system) was assessed by measuring total protein levels using sulforhodamine B (SRB) staining in parallel cultures at the time of biomarker measurements, indicated as SRB endpoints. For proliferation assays for adherent cell types, individual cell types are cultured at sub-confluence and relative cell numbers quantified by SRB staining at time points optimized for each system (48 h: 3C and CASM3C systems; 72 h: BT and HDF3CGF systems; 96 h: SAg system). SRB was performed by staining cells with 0.1% SRB after fixation with 10% TCA and reading wells at 560 nm.Viability and proliferation of PBMC (T cells) was quantified by Alamar Blue reduction for the SAg and BT systems. For PBMC viability (referred to as PBMC Cytotoxicity within the assay endpoint names), cells were plated (75,000/well in a 96-well plate) and then chemical samples added for 1 h before addition of activators, SEB and TSST-1 (20 ng/mL final concentration each). Cells were incubated for 90 h. Then, Alamar Blue (20 uL/well) (Invitrogen, Cat DAL1100) was added for 6 h, and the plates were read with a fluorescence microplate reader at 546/580 nm (excitation/emission). For PBMC proliferation, cells were plated and activated as above but incubated for only 16 h prior to addition of Alamar Blue. Plates were read after 6 h.

`O=C(CCl)NCO` was tested. Which outcome did it give?
The outcome was “inactive”.

`OC(Cc1ccccc1Cl)(Cn1[nH]cnc1=S)C1(Cl)CC1` (stereo not given) was tested. Which AC50 did it give?
Its AC50 is 23.8 µM (active).

With `N#CCCC(Br)(C#N)CBr` (stereo not given) as the compound, how does the AC50 read?
Its AC50 is 7.61 µM (active).

Which outcome does the source give for `CCOP(=S)(OCC)SCS(=O)(=O)C(C)(C)C` here?
The outcome was “inactive”.

How did the AC50 turn out when `CCCCN(CCCC)C(=S)[S-].CCCCN(CCCC)C(=S)[S-].[Ni+2]` was run?
Its AC50 is 2.66 µM (active).

`CCC(C)(C#N)N=NC(C)(C#N)CC` (stereo not given) was tested. Which outcome did it give?
Its outcome is “inactive”.

How did the outcome turn out when `Nc1c(Oc2ccccc2)cc(O)c2c1C(=O)c1ccccc1C2=O` was run?
The outcome was “inactive”.

Which AC50 does the source give for `CCOC(=O)CCN(SN(C)C(=O)Oc1cccc2c1OC(C)(C)C2)C(C)C` here?
Its AC50 is 27.5 µM (active).

How did the AC50 turn out when `C#CCOC(=O)/C=C(C)/C=C/CC(C)CCCC(C)C` (stereo not given) was run?
The AC50 was 20 µM (active).

Which AC50 does the source give for `CC(C)=CC1C(C(=O)OCc2cccc(Oc3ccccc3)c2)C1(C)C` (stereo not given) here?
Its AC50 is 13.8 µM (active).

For `CCOP(=O)(OCC)OC(=CCl)c1ccc(Cl)cc1Cl`, which AC50 is on record?
The AC50 was 20 µM (active).

`Cc1ccc(OP(=O)(Oc2ccc(C)cc2C)Oc2ccc(C)cc2C)c(C)c1` was tested. Which AC50 did it give?
The AC50 was 15.4 µM (active).

`COCC(=O)N(c1c(C)cccc1C)[C@H](C)C(=O)OC` was tested. Which outcome did it give?
The outcome was “inactive”.

For `NC(=O)CCl`, which outcome is on record?
The outcome was “inactive”.

`CC(C)(C)c1cc([N+](=O)[O-])cc(C(C)(C)C)c1O` was tested. Which AC50 did it give?
Its AC50 is 2.8 µM (active).

For `Cc1ccccc1OP(=O)(Oc1ccccc1)Oc1ccccc1`, which AC50 is on record?
Its AC50 is 30.9 µM (active).

With `CC(C=O)Cc1ccc2c(c1)OCO2` (stereo not given) as the compound, how does the outcome read?
The outcome was “inactive”.

With `Cc1cc(C(C)(C)c2ccc(O)c(C)c2)ccc1O` as the compound, how does the AC50 read?
Its AC50 is 10 µM (active).

For `O=[N+]([O-])c1ccc(Nc2ccccc2)cc1`, which AC50 is on record?
The AC50 was 12.9 µM (active).

Which AC50 does the source give for `CC1(C)[C@H](C(=O)O[C@H](C#N)c2cccc(Oc3ccccc3)c2)[C@@H]1/C=C(\Cl)C(F)(F)F` here?
Its AC50 is 25.1 µM (active) and 28.9 µM (active).

For `O=C1C=CC(=O)c2ccccc21`, which AC50 is on record?
The AC50 was 0.251 µM (active).

For `[Cl][Sn]([c]1ccccc1)([c]1ccccc1)[c]1ccccc1`, which AC50 is on record?
Its AC50 is 0.313 µM (active).

For `Cc1ccc2nc3sc(=O)sc3nc2c1`, which AC50 is on record?
Its AC50 is 5 µM (active).

`CCOP(=S)(OCC)OP(=S)(OCC)OCC` was tested. Which outcome did it give?
The outcome was “inactive”.

How did the outcome turn out when `CCOP(=O)(OCC)SCCSCC` was run?
Its outcome is “inactive”.

For `C=CC(Cl)CCl` (stereo not given), which outcome is on record?
The outcome was “inactive”.

With `Oc1ccc(Cc2ccc(O)cc2)cc1` as the compound, how does the outcome read?
The outcome was “inactive”.

How did the outcome turn out when `Oc1c(Br)cc(Br)cc1Br` was run?
Its outcome is “inactive”.

With `Cc1ccccc1OP(=O)(Oc1ccccc1C)Oc1ccccc1C` as the compound, how does the AC50 read?
Its AC50 is 13.9 µM (active).

Which outcome does the source give for `O=C(O)COc1cc(Cl)c(Cl)cc1Cl` here?
Its outcome is “inactive”.

How did the AC50 turn out when `O=c1oc2ccccc2c(O)c1C(CC(O)c1ccc(-c2ccc(Br)cc2)cc1)c1ccccc1` (stereo not given) was run?
Its AC50 is 20.8 µM (active).

For `Cc1c([N+](=O)[O-])c(C)c([N+](=O)[O-])c(C(C)(C)C)c1[N+](=O)[O-]`, which outcome is on record?
Its outcome is “inactive”.

How did the outcome turn out when `CCN(CC)C(=O)C(Cl)=C(C)OP(=O)(OC)OC` was run?
Its outcome is “inactive”.

Which outcome does the source give for `O=[N+]([O-])c1cccc2ccccc12` here?
Its outcome is “inactive”.

With `CCCCCCCCCCCCN(C)C` as the compound, how does the outcome read?
The outcome was “inactive”.

Which outcome does the source give for `Nc1ccc(N)cc1` here?
Its outcome is “inactive”.

Which outcome does the source give for `Cc1cc(Cl)ccc1N` here?
Its outcome is “inactive”.

`O=S(=O)(C(Cl)(Cl)Cl)C(Cl)(Cl)Cl` was tested. Which AC50 did it give?
Its AC50 is 2.2 µM (active).

For `c1ccc2sc(SNC3CCCCC3)nc2c1`, which AC50 is on record?
Its AC50 is 32 µM (active).

Which AC50 does the source give for `CC(C)(COCC1CO1)COCC1CO1` (stereo not given) here?
Its AC50 is 16 µM (active).
